Data from publication PMC5540273 (PLoS ONE, 2017).

How the values were obtained:
Conditions in all cases: concentration: 1 μM, replicates: in singlicate; n = 1
[1] = test system: IRAK4
[2] = test system: ITK
[3] = test system: JAK1(JH1domain-catalytic)
[4] = test system: JAK1(JH2domain-pseudokinase)
[5] = test system: JAK2(JH1domain-catalytic)
[6] = test system: JAK3(JH1domain-catalytic)
[7] = test system: T1, JNK1
T1 construct: gene MAPK8

[8] = test system: T2, JNK2
T2 construct: gene MAPK9

[9] = test system: T3, JNK3
T3 construct: gene MAPK10

[10] = test system: KIT-autoinhibited
[11] = test system: KIT
[12] = test system: LATS1
[13] = test system: LATS2
[14] = test system: LCK
[15] = test system: LIMK1
[16] = test system: LIMK2
[17] = test system: T4, LKB1
T4 construct: gene STK11

[18] = test system: T5, LOK
T5 construct: gene STK10

[19] = test system: LRRK2
[20] = test system: LTK
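Also: KINOMEscan kinase panel screen.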

Row | Compound | %Inh [1] [%] | %Inh [2] [%] | %Inh [3] [%] | %Inh [4] [%] | %Inh [5] [%] | %Inh [6] [%] | %Inh [7] [%] | %Inh [8] [%] | %Inh [9] [%] | %Inh [10] [%] | %Inh [11] [%] | %Inh [12] [%] | %Inh [13] [%] | %Inh [14] [%] | %Inh [15] [%] | %Inh [16] [%] | %Inh [17] [%] | %Inh [18] [%] | %Inh [19] [%] | %Inh [20] [%]
1 | Cc1ccc(NC(=O)Nc2cccc(Cl)c2)cc1-c1ccc(C(=O)Nc2ccncc2)cc1 [GSK1398468] | 13 | 16 | 16 | 6 | 1 | 0 | 15 | 14 | 0 | 0 | 99.6 | 0 | 0 | 25 | 0 | 12 | 0 | 0 | 0 | 7
2 | Cc1ccc(NC(=O)Nc2cc(C(C)(C)C)nn2-c2ccccc2)cc1 [GSK1014915] | 23 | 12 | 0 | 0 | 13 | 0 | 45 | 39 | 10 | 0 | 98.6 | 31 | 0 | 24 | 5 | 0 | 0 | 60 | 0 | 67
3 | CCn1c(-c2ccccn2)nc2cnccc21 [SB-736398] | 37 | 0 | 0 | 0 | 17 | 0 | 24 | 19 | 8 | 0 | 0 | 0 | 0 | 12 | 13 | 0 | 0 | 0 | 31 | 1
4 | Fc1cccc(COc2nnc(-c3ccc4c(c3)CCO4)o2)c1 | 5 | 23 | 0 | 10 | 0 | 5 | 6 | 0 | 0 | 0 | 3 | 0 | 0 | 0 | 0 | 0 | 16 | 0 | 4 | 0
5 | O=C(Nc1n[nH]c2nc(-c3nccs3)c(Br)cc12)C1CC1 [SB-742251] | 43 | 13 | 1 | 21 | 36 | 0 | 41 | 16 | 16 | 0 | 1 | 24 | 0 | 0 | 0 | 0 | 0 | 0 | 32 | 0
6 | Cc1ccc(C(=O)Nc2ccc(Nc3ccnc4cc(-c5ccccn5)ccc34)cc2O)cc1.Cl [GW440146] | 9 | 0 | 16 | 0 | 5 | 0 | 5 | 15 | 0 | 17 | 89 | 0 | 0 | 84 | 0 | 2 | 9 | 14 | 4 | 12
7 | Cl.O=C(Nc1cccc(-c2nn3ncccc3c2-c2ccnc(Nc3cccnc3)n2)c1)c1c(F)cccc1F [GSK312879] | 28 | 15 | 15 | 0 | 23 | 0 | 14 | 18 | 19 | 0 | 36 | 2 | 0 | 44 | 2 | 0 | 0 | 0 | 39 | 3
8 | COc1ccc(C2=C(Nc3cccc(C(=O)O)c3)C(=O)NC2=O)cc1 [SB-390765] | 0 | 0 | 0 | 18 | 12 | 0 | 41 | 32 | 33 | 14 | 6 | 26 | 20 | 10 | 100 | 0 | 11 | 28 | 0 | 11
9 | Nc1ncnc2[nH]c(-c3ccccc3)nc12 [AH5015] | 52 | 12 | 8 | 34 | 47 | 0 | 9 | 16 | 15 | 14 | 21 | 0 | 0 | 26 | 15 | 0 | 0 | 0 | 34 | 91.4
10 | Cc1cccc(-c2nc(Nc3ccc4[nH]ncc4c3)c3ccccc3n2)n1 [GW857175] | 18 | 5 | 18 | 83 | 22 | 60 | 36 | 32 | 31 | 30 | 3 | 1 | 50 | 10 | 6 | 2 | 14 | 19 | 15 | 0
11 | Cc1cccc(-c2cc(Nc3ccncc3)c3ccccc3n2)n1 [GSK223675] | 13 | 0 | 11 | 5 | 100 | 0 | 11 | 27 | 15 | 0 | 19 | 0 | 22 | 9 | 0 | 0 | 7 | 0 | 0 | 0
